# Laboratory results: PubChem BioAssay (NCI)
# The panel holds about 83,000 compounds, 20% with a hit somewhere; the sample as a whole holds those more often.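 For each line, cells grew in 96-well plates with the test compound present at a single concentration for 48 hours.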 A number with no mark means an inactive call. The source made the active and inactive calls. How the source made its calls: active means growth percent below 10; inactive means the rest.
# Tested on: HL-60(TB) leukemia
# Assay: NCI-60 one-dose screen, 48 h (100 = growth as untreated, 0 = no growth, -100 = all killed)
# Details: 10 µM unless noted
row,SMILES,growth
1,O=C1NC(=O)/C(=C/c2ccc(OCc3cc4ccccc4nc3Cl)cc2)S1,100%
2,N#Cc1cccc(CN2CCC3=C(C2)C(=O)N(Cc2ccc(Cl)cc2)C2=NCCCN23)c1,11.7%
3,CC(C)(C)c1cc(NC(=O)Nc2ccc(-c3cn4c5c(sc4n3)CCc3cn(CCCN4CCCCC4)cc3-5)cc2)no1,-18.9% (active)
4,CCCCCc1ccc(S(=O)(=O)Nc2cccc(-c3csc(NCCN4CCN(C)CC4)n3)c2)cc1,0.22% (active)
5,COc1ccccc1-n1cc(C#N)c(N)c1C(=O)c1ccc(Br)cc1,35.8%
6,CNC(=O)c1cc(-c2ccc(NC(=S)Nc3cccc(C(F)(F)F)c3)cc2)nc2cccnc12,109%
7,O=C1Nc2ccc(Cl)cc2/C1=C/c1ccc(OCc2ccc(Br)cc2F)cc1,98%
8,COc1cc(-c2nc3ccc(-c4nnc(SCC(=O)Nc5ccc(C(C)=O)cc5)o4)cc3[nH]2)cc(OC)c1OC,104%
9,Nc1nc(-c2cccc([N+](=O)[O-])c2)c(N=Nc2cccc([N+](=O)[O-])c2)s1,118%
10,NS(=O)(=O)c1ccc(Nc2nc(N/N=C/c3ccc(C(F)(F)F)cc3)nc(Nc3ccccc3)n2)cc1,48.9%
11,CCN1C(=O)N(CC)C2SC(N/N=C/c3ccc(OC)cc3)=NC21 (centres undefined),-16.6% (active)
12,O=C(N/N=C/c1ccc(Br)s1)c1[nH]c2ccc(Br)cc2c1-c1ccccc1,-43.4% (active)
13,Clc1ccc(N/N=c2/oc3ccccc3cc2-c2cc3ccccc3[nH]2)cc1,88.7%
14,N#Cc1ccc(/C=N/NC(=O)c2[nH]c3ccc(Br)cc3c2-c2ccccc2)s1,-40% (active)
15,O=C(COc1ccc(/C=C2\C(=O)Nc3ccc(Cl)cc32)cc1)Nc1ccc(Cl)cc1,57.6%
16,C=C1C(=O)O[C@@H]2C[C@@H](C)/C=C\C(=O)[C@](C)(OC(C)=O)C[C@H](OC(=O)/C(C)=C\C)[C@@H]12,-3.8% (active)
17,CN1CCN(Cc2ccc(NC(=O)c3cncc(C#Cc4cnc5ccc(OCC6(C)COC6)nn45)c3)cc2C(F)(F)F)CC1,-27.6% (active)
18,COc1ccc(C(=NNS(=O)(=O)c2ccc(C)cc2)c2ccccc2)cc1OC,96.9%
19,COc1ccc([C@@H]2C(=O)N(c3cc(OC)c(OC)c(OC)c3)[C@H]2c2ccc(OC)c(O)c2)cc1,2.64% (active)
20,COc1ccccc1-n1cc(C#N)c(N)c1C(=O)c1ccc(Cl)cc1,36.5%

row,SMILES,growth
1,CCN(CC)CCN1C(=O)c2c(c3c4cccnc4[nH]c3c3ccc4ccccc4c23)C1=O,56.2%
2,Nc1nc(-c2cccc([N+](=O)[O-])c2)c(N=Nc2cccc(Cl)c2)s1,56.4%
3,N/C(=N\C(N)=N\c1nc2ccccc2s1)c1ccncc1Cl,6.91% (active)
4,CNC(=O)c1cc(-c2ccc(NC(=O)Nc3ccc(N4CCOCC4)c(C(F)(F)F)c3)cc2)nc2cccnc12,25.2%
5,CCOC(=O)c1csc(NC(=O)CSc2nc3sc4c(c3c(=O)n2-c2ccc(Cl)cc2)CCCC4)n1,92.1%
6,C/C(=C(/c1ccc(Cl)cc1)c1ccc(OCCN)cc1)c1ccc(C)cc1,102%
7,COc1cc(-c2ccc3ncnc(NC(C)c4ccccc4)c3c2)cnc1OC (centres undefined),43.2%
8,Cc1ccc(/C=C/CC(=O)Nc2ccc(C(=O)Nc3ccc(F)cc3N)cc2)cn1,8.39% (active)
9,CS(=O)(=O)c1ncc(-c2ccccc2)cn1,103%
10,COc1cc(OC)cc(C(=O)Nc2cccc(C#Cc3cccc4[nH]nc(N)c34)c2)c1,1.62% (active)
11,CC(=O)Nc1ccc(NC(=O)Nc2cccc(-c3nc(-c4ccc(NC(=O)c5cccnc5)cc4Cl)no3)c2)cc1C(F)(F)F,-39.1% (active)
12,CCCn1cnc2c(c1=N)C(c1ccc(Cl)cc1)c1sc3c(C)cccc3c1O2 (centres undefined),-20% (active)
13,O=C(CSc1nc2ccccc2c(=O)n1-c1ccc(Cl)cc1)N/N=C/c1ccc(N2CCCCC2)cc1,108%
14,Cc1cccc2c3c(sc12)C(c1ccc(Cl)cc1)c1c(nc(CC(=O)Nc2ccccc2)[nH]c1=O)O3 (centres undefined),71.3%
15,Brc1ccc(-c2cc(-c3ccc4c(c3)OC=CO4)n[nH]2)s1,78.8%
16,Cc1c(Nc2nnc(SCC(=O)Nc3sc4c(c3C#N)CCCC4)s2)c(=O)n(-c2ccccc2)n1C,108%
17,C#Cc1nc(C(=O)NCCCCCCC(=O)NO)cs1,-51.7% (active)
18,COc1cc(C2=NN(C(C)=O)C(c3ccc(N4CCOCC4)cc3)C2)cc(OC)c1OC (centres undefined),105%
19,CNC(=O)c1c(NC(=O)c2cccc(C(F)(F)F)c2F)sc2c1CCC(=O)C2,4.41% (active)
